Experimental data: PubChem BioAssay AID602393 (Broad Institute, 2012)
The campaign covered roughly 350,000 compounds. About 7,000 (2%) were called active. This excerpt belongs to a sample that is enriched for actives. Unmarked numbers belong to inactive results. No stated cut-off is given here; in the data, active means activation above about 40%; inconclusive means no clear call, values can overlap the other calls; inactive means below that.

Assay: Bmi1 luciferase reporter increase in mESCs, primary screen, esBAF inhibitor project, mouse ES cells, Bmi1 luciferase knock-in, single point (AID 602393);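 further: 0% = median of the plate's neutral control wells and 100% = double that signal; a rise in the Bmi1 reporter signal indicates esBAF inhibition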
Details: 24 h, at 12.5 µM, hits give high values, 100% = twice the neutral-well signal

Compound | reporter increase
C[C@@H]1CN([C@H](C)CO)S(=O)(=O)c2ccc(-c3cncnc3)cc2O[C@@H]1CN(C)Cc1ccccn1 | -3.4%
Cc1csc(NC(=O)NC2(C(F)(F)F)Oc3ccccc3O2)n1 | -3.69%
CCc1ccc(C(=O)COC(=O)c2ccco2)cc1 | 13.9%
CCN(CC)C(=O)C1=C(C)N(Cc2ccc(OC)cc2)C(=O)C(CC(=O)NCc2ccco2)C1 (stereo not given) | -3.89%
O=C(C[C@@H]1C[C@@H]2c3cc(NC(=O)C4CCC4)ccc3O[C@@H]2[C@@H](CO)O1)NCCN1CCCCC1 | 1.69%
C/C=C/c1cnc2c(c1)C(=O)N([C@H](C)CO)C[C@@H](C)[C@H](CN(C)Cc1cccc(C(=O)O)c1)O2 | -4.01%
COc1cc(C=O)c(Br)cc1OCC(=O)NCc1ccccc1 | 0.717%
CCCC(=O)Nc1ccc2c(c1)C(=O)N(C)[C@H]1CC[C@@H](CC(=O)NCc3cccc(F)c3)O[C@H]1CO2 | 11.9%
COc1cccc(-c2noc(C3CCCN(C(=O)c4ccc(F)cc4)C3)n2)c1 (stereo not given) | 5.64%
O=C(C[C@H]1C=C[C@H](NC(=O)Nc2ccc(C(F)(F)F)cc2)[C@@H](CO)O1)NCCN1CCCC1 | 3.94%
COc1cc(NC(=O)c2ccc(-c3csc(C)n3)cc2)c(OC)cc1Cl | 23.9%
O=C(C[C@@H]1C=C[C@H](NC(=O)C2CCOCC2)[C@H](CO)O1)NCc1ccncc1 | 5.38%
O=C(NC1CCCCC1)c1cc(C2CC2)on1 | -10.1%
COCC#Cc1cnc2c(c1)C(=O)N([C@H](C)CO)C[C@H](C)[C@H](CN(C)Cc1ccc(-c3ccccc3)cc1)O2 | -4.32%
C[C@H]1CN([C@@H](C)CO)C(=O)c2cc(C3=CCCC3)cnc2O[C@H]1CN(C)C(=O)Nc1ccc(F)cc1 | -1.8%
O=C(NC(=S)NC1CCCCC1)c1ccc(Cl)cc1 | 92.1% (active)
Cn1c(SCC(=O)Nc2nccs2)nnc1-c1cccnc1 | -5.27%
Fc1ccc2nc(Nc3nc4c(s3)CCCC4)sc2c1 | 28.9%
CCC(=O)N(C)C[C@@H]1Oc2cc(-c3ccc(C#N)cc3)ccc2S(=O)(=O)N([C@@H](C)CO)C[C@@H]1C | 2.37%
COc1ccc2c(Cl)c(-c3nnco3)sc2c1 | 8.57%
CCN(c1cccc(C)c1)S(=O)(=O)c1ccc(-c2coc(C)n2)cc1 | 2.04%
CC(=O)c1ccc2c(ccc3ccccc32)c1 | 43.2% (active)
Cc1ccc(NC(=O)CN2CCc3ccccc3C2)cc1C | 8.63%
O=C(C[C@H]1C=C[C@@H](NC(=O)C2CC2)[C@H](CO)O1)NCC1CC1 | -2.61%
O=C(Nc1cccc([N+](=O)[O-])c1)Nn1cnnc1 | 9.77%
CC1CCN(c2ccc(-c3ccc(NC(=O)c4ccco4)cc3)nn2)CC1 | 55.6% (active)
Cc1ccc(-c2csc(NC(=O)Cc3cccs3)n2)cc1C | 48.9% (active)

Compound | reporter increase
O=C(NC(=S)Nc1ncccn1)c1ccccc1Br | 44.5% (active)
CCOc1ccc(OCc2ccc(C(=O)Nc3cccc(C)n3)o2)cc1 | 37.5%
COc1ccc(Cc2nnc(NC(=O)c3cc(OC)c(OC)c(OC)c3)s2)cc1OC | -8.39%
Oc1ccc(-n2nnnc2SCc2c(F)cccc2Cl)cc1 | -6.31%
CO[C@@H]1CN(C)C(=O)c2cc(NC(=O)c3ccccc3F)ccc2OC[C@@H](C)N(CC2CC2)C[C@H]1C | 1.73%
CCCNC(=O)[C@@H]1[C@@H](CO)[C@@H]2Cn3c(ccc(-c4cccc(OC)c4)c3=O)[C@H]1N2C(=O)NCCC | 1.23%
CCNC(=O)C[C@@H]1CC[C@H]2[C@@H](COc3ccc(NC(=O)c4ccccc4Cl)cc3C(=O)N2C)O1 | 2.25%
CCOC(=O)Cc1csc(NC(=O)Nc2ccccc2)n1 | 47.4% (active)
C[C@H](CO)N1C[C@H](C)[C@H](CN(C)C(=O)c2ccncc2)Oc2cc(C#CC3(O)CCCC3)ccc2S1(=O)=O | 2.01%
COc1ccc(C2CC(c3ccc([N+](=O)[O-])cc3)=NN2C(C)=O)cc1 (stereo not given) | 71.3% (active)
CC(OC(=O)CN1C(=O)c2ccccc2C1=O)C(=O)c1ccccc1 (stereo not given) | -0.946%
O=C(CN1CCN(c2ccc(O)cc2)CC1)Nc1ccc(-c2ccccc2)cc1 | -6.35%
Cc1ccc(-c2nc3ccc(Cl)cn3c2Cc2ccccc2)cc1 | 44.1% (active)
COC(=O)C1CCN(C(=O)c2cc(=O)[nH]c3ccccc23)CC1 | -0.707%
CCOc1ccc2c(c1)C(c1ccc(C)cc1)=NNC(c1ccc(C)cc1)=N2 | 67.3% (active)
COc1cc2ccccc2cc1C(=O)Nc1ccccc1C | 71.4% (active)
Cc1ccc(NC(=O)CCCNC(=O)c2ccc(Cl)cc2)cc1S(=O)(=O)N1CCCCC1 | -3.1%
C[C@@H](NC(=O)[C@H]1[C@H](CO)[C@H]2Cn3c(cccc3=O)[C@H]2N1C(=O)C1CC1)c1ccccc1 | 2.89%
Cc1noc(C)c1NC(=O)Nc1ccc2c(c1)C(=O)N([C@@H](C)CO)C[C@H](C)[C@@H](CN(C)C(=O)C1CCCCC1)OCCCC[C@@H](C)O2 | 3.6%
Cc1nn(-c2ccc([N+](=O)[O-])cc2)c(N)c1-c1ccccc1 | 49.1% (active)
COc1ccc(NC(=O)N(C)C[C@@H]2Oc3c(NC(=O)C4CCOCC4)cccc3C(=O)N([C@H](C)CO)C[C@@H]2C)cc1 | 1.63%
Cn1nc(-c2ccccc2)c2cc([N+](=O)[O-])ccc21 | -3.5%
COCCCNC(=O)c1cccc2c(-c3ccc(O)c(OC)c3)coc12 | 12.3%
CC(C)N(C(=O)[C@H]1C[C@H](CC(=O)NCCC2=CCCCC2)C(=O)N2CCc3c([nH]c4cc(CCC(=O)N(C)C)ccc34)[C@]12C)C(C)C | 5.79%
Cc1ccccc1C(=O)NC(=S)NC1CC1 | 19.1%
C[C@H]1CN([C@@H](C)CO)C(=O)c2cc(Br)cnc2O[C@H]1CN(C)Cc1cccc(F)c1 | -3.97%
COc1ccc(C(=O)CCc2ccccc2O)c(OC)c1 | 92.4% (active)

Compound | reporter increase
CNC[C@H]1Oc2cc(-c3ccc(C(=O)N(C)C)cc3)ccc2S(=O)(=O)N([C@@H](C)CO)C[C@@H]1C | 0.467%
O=C(C[C@@H]1CC[C@@H](NC(=O)c2cccnc2)[C@H](CO)O1)NCCN1CCCCC1 | -6.27%
COc1ccc(Cc2nc3ccc(C(=O)NCC4CCOCC4)cc3o2)cc1OC | 21%
CCc1ccccc1OCC(=O)Nc1nnc(C2CC2)s1 | 1.33%
O=C(C[C@@H]1CC[C@H]2[C@@H](COC[C@@H](O)CN2S(=O)(=O)c2cccc(Cl)c2)O1)N1CCCCC1 | -2.86%
O=C(CN1CCSCC1)N/N=C/c1ccc(F)cc1 | 5%
C[C@H](CO)N1C[C@H](C)[C@@H](CN(C)C(=O)c2ccncc2)Oc2cc(C3=CCCCC3)ccc2S1(=O)=O | 2.87%
CCOC(=O)c1cc2n(c1C)-c1ccccc1C2=O | 47.8% (active)
CCS(=O)(=O)c1ccc(-c2cccc(NC(=O)c3ccc(Br)o3)c2)nn1 | -4.52%
COc1ccc(CNC(=O)C[C@H]2C[C@H]3c4cc(NS(C)(=O)=O)ccc4O[C@H]3[C@@H](CO)O2)cc1 | -3.21%
O=C(c1cc2c(s1)CCC2)N1CCN(c2ccccc2)CC1 | 6.19%
CCCN1C[C@@H](C)[C@H](OC)CN(C)C(=O)c2ccc(NC(=O)C3CCOCC3)cc2OC[C@@H]1C | -4.1%
CN1CCCCN2[C@@H](CO)[C@@H](c3ccc(C4=CCCC4)cc3)[C@@H]2C1 | -22.1%
CN(C)C(=O)C[C@@H]1CC[C@@H](NS(=O)(=O)c2ccccc2)[C@H](CO)O1 | -9.26%
C=CCn1c(SCn2nnc3ccccc3c2=O)nnc1-c1ccc(Cl)cc1 | -8.46%
CCNC(=O)C[C@@H]1CC[C@@H]2[C@@H](COc3ccc(NC(C)=O)cc3C(=O)N2C)O1 | -3.06%
COc1ccccc1-c1noc(CSc2nc(C)cc(=O)[nH]2)n1 | -5.13%
CC(C)c1c(C(=O)N/N=C/c2ccc(-c3ccccc3)cc2)nnn1-c1nonc1N | -2.09%
CN(C)CC(=O)Nc1ccc2c(c1)[C@H]1C[C@@H](CC(=O)NCc3ccc(-c4ccccc4)cc3)O[C@H](CO)[C@H]1O2 | 4.03%
COCCNC(=O)[C@@H]1[C@@H](CO)[C@@H]2Cn3c(ccc(-c4ccccc4F)c3=O)[C@@H]2N1C(=O)C1CC1 | 2.48%
N#CC(=C1SC=CS1)c1nc(-c2ccccc2)cs1 | 56.6% (active)
CC(=O)c1cc(C#N)c(SCC(=O)C(C)(C)C)nc1C | 50.6% (active)
O=C(NCc1cccnc1)C(=O)Nc1nc(-c2ccccc2)cs1 | 38.2%
CCCNC(=O)N1C[C@H]2[C@@H](c3ccccc31)[C@@H](CO)N2C(=O)NCCC | -2.97%
Cc1cccc(N=Nc2c(O)[nH]c3ccc(F)cc23)c1 | 72.6% (active)
C1=C(CCNc2ncnc3c2cnn3-c2ccccc2)CCCC1 | 69.7% (active)
